Assay results published in publication PMC5540273 (PLoS ONE, 2017).

What was measured:
Settings in all cases: concentration: 1 μM, replicates: in singlicate; n = 1
[1] = test system: PIP5K1A
[2] = test system: PIP5K1C
[3] = test system: PIP5K2B
[4] = test system: T1, PIP5K2C
T1 construct: gene PIP4K2C

[5] = test system: T2, PKAC-alpha
T2 construct: gene PRKACA

[6] = test system: T3, PKAC-beta
T3 construct: gene PRKACB

[7] = test system: PKMYT1
[8] = test system: PKN1
[9] = test system: PKN2
[10] = test system: PLK1
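Further: KINOMEscan kinase panel screen.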

| Compound | %Inh [1] | %Inh [2] | %Inh [3] | %Inh [4] | %Inh [5] | %Inh [6] | %Inh [7] | %Inh [8] | %Inh [9] | %Inh [10] |
| --- | --- | --- | --- | --- | --- | --- | --- | --- | --- | --- |
| CCn1c(-c2nonc2N)nc2c(C#CC(C)(C)O)nc(OC[C@H](N)c3ccccc3)cc21 [GSK943949] | 0% | 90.8% | 0% | 0% | 98% | 97.7% | 19% | 90.8% | 19% | 0% |
| CNC(=O)c1ccccc1Nc1nc(Nc2ccc(N3CCOCC3)cc2)ncc1Cl.Cl [GSK1576028] | 45% | 0% | 85% | 57% | 96.5% | 93.6% | 32% | 55% | 52% | 96.3% |
| COc1cc(Nc2nccc(N3CCC(NC(=O)Nc4cccc(C(C)=O)c4)C3)n2)cc(OC)c1OC (stereo not shown) [GSK1379753] | 0% | 46% | 5% | 86% | 0% | 0% | 0% | 0% | 0% | 0% |
| Cn1cc(-c2[nH]c3cc(NC(=O)[C@H](N)C4CCCCC4)cc4c3c2C=NNC4=O)cn1 | 33% | 52% | 82% | 41% | 70% | 63% | 2% | 88% | 90.5% | 0% |
| Cc1ccc(F)c(C(=O)Nc2cccc(-c3nn4ccccc4c3-c3ccnc(Nc4cccc(F)c4)n3)c2)c1F [GSK361061] | 0% | 6% | 15% | 0% | 13% | 29% | 17% | 0% | 17% | 19% |
| Cl.Cl.NCC(NCc1ccc(-c2ccnc3[nH]ccc23)s1)c1ccccc1 (stereo not shown) [GSK1321565] | 71% | 63% | 45% | 39% | 97.9% | 94.9% | 0% | 30% | 64% | 0% |
| CN(c1ccc(NC(=O)Nc2cc(C(F)(F)F)ccc2F)cc1)c1ccnc(Nc2ccc(S(N)(=O)=O)cc2)n1 [GW809893] | 10% | 14% | 0% | 94.6% | 18% | 18% | 1% | 0% | 8% | 3% |
| COC(=O)Nc1nc2ccc(Oc3ccc(NC(=O)Nc4cc(C(F)(F)F)ccc4F)cc3)cc2n1C.Cl [GW692089] | 74% | 61% | 22% | 41% | 0% | 0% | 0% | 0% | 11% | 0% |
| c1ccc(Oc2ccc(Nc3ccnc4cc(-c5ccc(CNCCN6CCOCC6)o5)ccc34)cc2)nc1 [GW567145] | 62% | 71% | 21% | 57% | 0% | 0% | 0% | 0% | 0% | 0% |
| O=C(Nc1cccc(-c2nn3ncccc3c2-c2ccnc(Nc3ccccc3)n2)c1)c1c(F)cccc1F [GSK198271] | 0% | 0% | 11% | 27% | 5% | 2% | 7% | 8% | 0% | 3% |
| COCCOCCOc1cc2ncc3c4ccc(C#N)cc4[nH]c3c2cc1OC | 36% | 63% | 74% | 60% | 0% | 0% | 28% | 17% | 63% | 0% |
| CN1CCN(CCCNc2nccc(-c3c(-c4ccc(F)cc4)nn4cc(C(F)(F)F)ccc34)n2)CC1 [GW621581] | 0% | 11% | 0% | 0% | 0% | 9% | 0% | 12% | 0% | 0% |
| COc1cc(Nc2nccc(-c3c(-c4cccc(NC(=O)c5c(F)cccc5F)c4)nn4ncccc34)n2)cc(OC)c1OC [GSK327238] | 0% | 19% | 20% | 93.9% | 44% | 47% | 8% | 62% | 13% | 12% |
| COc1ccc(-c2coc3ccc(-c4nnc(SCc5ccc(OC)c(C(F)(F)F)c5)o4)cc23)cc1 | 0% | 0% | 4% | 0% | 15% | 3% | 17% | 24% | 3% | 0% |
| COc1cccc(C(=O)Nc2cccc(Oc3ccc4nc(NC(=O)C5CC5)cn4n3)c2)c1 | 0% | 10% | 0% | 28% | 6% | 47% | 0% | 0% | 4% | 0% |
| CCCCc1nn2ncccc2c1-c1ccnc(Nc2ccc(N3CCN(C)CC3)cc2)n1 [GW684941] | 33% | 48% | 5% | 96.7% | 0% | 8% | 0% | 5% | 0% | 0% |
